Assay results as given in the supplement of paper PMC6555819.

Key:
Assay in all cases: PBM binding z-score (relative to random genomic background probes); higher = stronger binding; sequences stand for … in GC…GCGATTGACAGCGTAGAATGAAGG
[1] = tested on: PPARg:RXRa DBDmut IVT, anti-RXR (DBD mutation: RXRa K156A/R161A, NR concentration 270 nM, RXRa partner concentration 90 nM)
How it was run: (§1)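 The probes on custom Agilent 4×180K protein-binding microarrays were double-stranded, with 34-nt variable regions bearing direct-repeat seeds, single-nucleotide variants, half-site ablations and random human genomic background sequences. Incubation lasted 1 h with ligand-free nuclear receptor dimers in PBS pH 7.4, 2% milk, 0.02% Triton X-100, 1 mM DTT, 0.2 mg/mL BSA and 0.4 mg/ml salmon testes DNA. Antibodies against each partner (one per run) detected bound dimers, and fluorescence scans were regression-normalized. Binding z-scores take the random background probes as reference.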

[2] = tested on: PPARg:RXRa IVT, anti-PPARg (NR concentration 270 nM, RXRa partner concentration 90 nM)
How it was run: as §1

[3] = tested on: PPARg DBDmut:RXRa IVT, anti-PPARg (DBD mutation: PPARg1 K132A/R137A, NR concentration 270 nM, RXRa partner concentration 90 nM)
How it was run: as §1

[4] = tested on: PPARg DBDmut IVT, anti-PPARg (DBD mutation: PPARg1 K132A/R137A, NR concentration 270 nM)
How it was run: as §1

[5] = tested on: PPARg homodimer (NR concentration 180 nM)
How it was run: as §1

[6] = tested on: PXR:RXRa (NR concentration 270 nM, RXRa partner concentration 90 nM)
How it was run: as §1

[7] = tested on: PXR homodimer (NR concentration 270 nM)
How it was run: as §1

[8] = tested on: RARa:RXR (NR concentration 270 nM, RXRa partner concentration 90 nM)
How it was run: as §1

[9] = tested on: RARa homodimer (NR concentration 270 nM)
How it was run: as §1

[10] = tested on: RARb:RXRa (NR concentration 270 nM, RXRa partner concentration 90 nM)
How it was run: as §1

[11] = tested on: RARb homodimer (NR concentration 270 nM)
How it was run: as §1

[12] = tested on: RARg:RXRa (NR concentration 270 nM, RXRa partner concentration 90 nM)
How it was run: as §1

[13] = tested on: RARg homodimer (NR concentration 270 nM)
How it was run: as §1

[14] = tested on: RXRa DBDmut IVT, anti-RXR (DBD mutation: RXRa K156A/R161A, NR concentration 90 nM)
How it was run: as §1

[15] = tested on: RXRa homodimer (NR concentration 180 nM)
How it was run: as §1

[16] = tested on: THRa:RXRa (NR concentration 90 nM, RXRa partner concentration 90 nM)
How it was run: as §1

[17] = tested on: THRa homodimer (NR concentration 90 nM)
How it was run: as §1

[18] = tested on: VDR:RXRa (NR concentration 270 nM, RXRa partner concentration 90 nM)
How it was run: as §1

[19] = tested on: VDR homodimer (NR concentration 270 nM)
How it was run: as §1

Row | Sequence | PBM binding z-score [1] | PBM binding z-score [2] | PBM binding z-score [3] | PBM binding z-score [4] | PBM binding z-score [5] | PBM binding z-score [6] | PBM binding z-score [7] | PBM binding z-score [8] | PBM binding z-score [9] | PBM binding z-score [10] | PBM binding z-score [11] | PBM binding z-score [12] | PBM binding z-score [13] | PBM binding z-score [14] | PBM binding z-score [15] | PBM binding z-score [16] | PBM binding z-score [17] | PBM binding z-score [18] | PBM binding z-score [19]
1 | AGTCAAAGTTCAGGACGAGGTAACGTGAAGCACG | -0.189 | 2.06 | 0.679 | 0.0315 | 1.48 | 2.72 | 0.947 | 2.65 | 1.04 | 4.51 | 1.95 | 4.86 | 4.39 | 2.8 | 3.03 | 3.97 | 1.65 | 3.16 | 1.62
2 | GATACAGGGTCAGCTAGAGGCCAGCGTATGGAAA | 1.62 | 2.35 | -0.653 | -0.347 | 2.22 | 2.97 | -0.477 | 4.55 | -0.0319 | 4.21 | 3.69 | 6.91 | 5.12 | 0.996 | 4.79 | 3.11 | 0.434 | 3 | 0.825
3 | TAGCGTAGGTCATTGGGCCAGTATAGTACGCATC | 1.8 | 3.26 | 0.193 | -0.343 | 1.85 | 2.07 | -0.335 | 2.36 | -0.0783 | 3.74 | 2.8 | 3.98 | 4.08 | 0.868 | 3.6 | 2.08 | -0.396 | 2.41 | 0.725
4 | CCTTACGGGTCACTGACAGGTTATACCATTTGGA | 3.69 | 3.72 | 0.775 | 0.106 | 2.46 | 3.75 | 0.348 | 4.53 | 1.11 | 4.14 | 3.56 | 5.73 | 4.84 | 1.64 | 5.54 | 2.85 | 0.447 | 3.9 | 1.41
5 | TCTCTGAGGACACGAAGGTCAGAGCTTTCCAGAG | 1.47 | 1.68 | 0.539 | -0.166 | 0.898 | 2.18 | 1.25 | 2.04 | -0.145 | 3.29 | 3.87 | 3.32 | 3.9 | 1.21 | 1.92 | 4.11 | 4.02 | 2.6 | 1.71
6 | TTACCAAGGTGAGCTGAGGTCGCTGATCCAACTC | 1.38 | 1.87 | -1.62 | -0.0566 | -0.197 | 3.58 | -0.341 | 1.5 | -1.47 | 1.95 | 1.76 | 1.33 | 1.22 | -0.393 | 1.2 | 4.95 | 2.17 | 2.9 | 0.556
7 | TCATATGGGTAAATGCTAGGTGAAAGTCCGATCT | 2.91 | 2.07 | 0.703 | 0.469 | -0.0354 | 0.217 | -0.0586 | 0.519 | -0.166 | 0.208 | 0.561 | 0.294 | -0.0205 | 0.923 | 0.517 | 1.38 | 0.395 | 0.528 | -0.156
8 | CCTCGGATGACAGAAGGTCAGAGCTGTCCGCTTT | 0.0182 | -0.0257 | -1.19 | -1.32 | 1.51 | 1.5 | 0.235 | 1.85 | 0.773 | 2.59 | 2.83 | 2.49 | 2.16 | 0.111 | 2 | 1.95 | -0.359 | 1.21 | 0.287
9 | TCATATACGTAATACAGGTGAAAGTCGGCATCTA | 2.77 | 1.63 | 0.572 | 1.29 | 1.17 | 0.689 | 0.477 | 0.982 | 1 | 0.727 | 0.8 | 0.758 | 0.567 | 1.76 | 1.3 | 0.75 | 0.27 | 1.29 | 0.145
10 | TGAATGAGGTTATAAGATCTGGGAACGTTGCAAA | 1.24 | 1.57 | 0.727 | -0.0307 | 0.305 | 0.714 | -0.0184 | 1.12 | 0.0804 | 1.07 | 0.515 | 1.04 | 0.631 | 0.607 | 1.61 | 1.67 | 0.199 | 0.768 | 0.194
11 | CCTTACGGGACACGAGGTTATAGCACGACGAGCG | 0.526 | 0.867 | 0.559 | 0.413 | 0.721 | 0.701 | 0.477 | 0.935 | 0.721 | 1.11 | 1.03 | 1.49 | 1.14 | -0.0752 | 1.19 | 1.77 | 0.83 | 0.648 | 0.544
12 | CAAACTTGGTCAAGAGGTCAAAGTCCGCTTCCCG | 2.35 | 3.8 | 0.805 | 0.619 | 2.46 | 5.73 | 1.66 | 6.15 | 1.11 | 4.47 | 4.85 | 5.94 | 4.95 | 2.03 | 6.1 | 3.78 | 1.66 | 5.4 | 3.57
13 | GCGACTGGGGCATCAGCAGGTTATCATAACTTAA | 3.69 | 3.13 | -0.424 | -0.757 | 0.000895 | 0.377 | -0.554 | 0.458 | -0.474 | 0.845 | 0.979 | 0.933 | 0.586 | -0.0902 | 0.555 | 1.05 | -0.305 | -0.0496 | -0.259
14 | TTACCAAGTTGAGCTGAGGTCGTTGATCCAACTC | -0.673 | 0.221 | -0.252 | -0.114 | -0.328 | 3.88 | 0.614 | 1.76 | -0.601 | 0.659 | 0.944 | 0.311 | 0.0622 | 0.245 | 0.839 | 4.34 | 1.77 | 2.7 | 2.04
15 | CCTACTGGGCCAAAGGTCAATGATTCCAATGCTC | 5.3 | 6.73 | 1.6 | 1.78 | 4.39 | 4.46 | 0.657 | 5.75 | 1.53 | 4.5 | 4.35 | 5.54 | 4.85 | 0.831 | 5.74 | 3 | 0.607 | 4.04 | 1.25
